Assay results published in ChEMBL document CHEMBL1961873, “Compounds: GSK PKIS; Assays: Nanosyn kinase panel” (2012).
Several values for one entry are separate records, joined by “and”; a condition that tells them apart may be missing. Identical values can stand only once.

Tests used:
[1] = molecular target: T1, 3-phosphoinositide-dependent protein kinase 1 (Homo sapiens) (UniProt O15530); conditions: at 0.1 µM;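 note: values are mean inhibition of PDK1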
T1 sequence (whole entry): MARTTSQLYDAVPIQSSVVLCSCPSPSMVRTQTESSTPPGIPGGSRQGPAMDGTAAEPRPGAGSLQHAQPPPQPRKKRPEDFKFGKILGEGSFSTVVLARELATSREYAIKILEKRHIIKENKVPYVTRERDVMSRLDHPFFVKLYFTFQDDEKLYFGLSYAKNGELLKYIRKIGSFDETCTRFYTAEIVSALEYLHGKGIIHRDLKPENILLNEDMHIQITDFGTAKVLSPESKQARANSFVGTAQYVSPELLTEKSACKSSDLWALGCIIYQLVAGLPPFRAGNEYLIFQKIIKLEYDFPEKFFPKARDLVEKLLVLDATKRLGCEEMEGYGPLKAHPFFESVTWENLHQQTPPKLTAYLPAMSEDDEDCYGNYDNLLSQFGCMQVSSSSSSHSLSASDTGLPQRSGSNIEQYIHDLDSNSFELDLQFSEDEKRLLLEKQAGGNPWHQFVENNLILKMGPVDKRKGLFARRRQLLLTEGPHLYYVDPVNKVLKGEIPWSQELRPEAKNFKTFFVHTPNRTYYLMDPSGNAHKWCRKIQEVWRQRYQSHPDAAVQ

[2] = molecular target: cAMP-dependent protein kinase catalytic subunit alpha (Homo sapiens) (UniProt P17612); conditions: at 0.1 µM
[3] = molecular target: cAMP-dependent protein kinase catalytic subunit alpha (Homo sapiens) (UniProt P17612); conditions: at 1 µM
[4] = molecular target: Protein kinase C alpha type (Homo sapiens) (UniProt P17252); conditions: at 0.1 µM
[5] = molecular target: Protein kinase C alpha type (Homo sapiens) (UniProt P17252); conditions: at 1 µM
[6] = molecular target: Protein kinase C beta type (Homo sapiens) (UniProt P05771); conditions: at 0.1 µM
Sequence of Protein kinase C beta type (Homo sapiens) (P05771 2-671 limits assumed): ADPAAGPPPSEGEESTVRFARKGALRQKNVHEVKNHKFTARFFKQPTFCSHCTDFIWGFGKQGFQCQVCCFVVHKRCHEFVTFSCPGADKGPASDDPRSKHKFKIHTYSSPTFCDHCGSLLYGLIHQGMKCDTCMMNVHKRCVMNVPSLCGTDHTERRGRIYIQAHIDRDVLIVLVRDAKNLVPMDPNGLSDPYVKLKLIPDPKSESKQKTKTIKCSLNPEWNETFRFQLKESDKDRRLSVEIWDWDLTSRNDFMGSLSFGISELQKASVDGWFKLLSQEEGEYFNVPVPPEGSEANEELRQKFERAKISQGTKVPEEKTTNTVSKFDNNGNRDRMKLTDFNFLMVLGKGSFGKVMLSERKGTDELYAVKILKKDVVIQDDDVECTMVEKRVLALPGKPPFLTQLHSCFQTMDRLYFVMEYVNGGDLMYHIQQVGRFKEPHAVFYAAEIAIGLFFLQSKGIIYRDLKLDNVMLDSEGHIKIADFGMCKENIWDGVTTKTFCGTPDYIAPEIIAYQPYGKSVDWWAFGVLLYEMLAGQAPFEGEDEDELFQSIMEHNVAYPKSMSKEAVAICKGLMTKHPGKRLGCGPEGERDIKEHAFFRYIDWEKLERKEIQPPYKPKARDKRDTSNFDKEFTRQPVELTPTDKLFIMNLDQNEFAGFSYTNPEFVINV

[7] = molecular target: Protein kinase C beta type (Homo sapiens) (UniProt P05771); conditions: at 1 µM
[8] = molecular target: Protein kinase C eta type (Homo sapiens) (UniProt P24723); conditions: at 0.1 µM
Sequence of Protein kinase C eta type (Homo sapiens) (P24723 whole entry): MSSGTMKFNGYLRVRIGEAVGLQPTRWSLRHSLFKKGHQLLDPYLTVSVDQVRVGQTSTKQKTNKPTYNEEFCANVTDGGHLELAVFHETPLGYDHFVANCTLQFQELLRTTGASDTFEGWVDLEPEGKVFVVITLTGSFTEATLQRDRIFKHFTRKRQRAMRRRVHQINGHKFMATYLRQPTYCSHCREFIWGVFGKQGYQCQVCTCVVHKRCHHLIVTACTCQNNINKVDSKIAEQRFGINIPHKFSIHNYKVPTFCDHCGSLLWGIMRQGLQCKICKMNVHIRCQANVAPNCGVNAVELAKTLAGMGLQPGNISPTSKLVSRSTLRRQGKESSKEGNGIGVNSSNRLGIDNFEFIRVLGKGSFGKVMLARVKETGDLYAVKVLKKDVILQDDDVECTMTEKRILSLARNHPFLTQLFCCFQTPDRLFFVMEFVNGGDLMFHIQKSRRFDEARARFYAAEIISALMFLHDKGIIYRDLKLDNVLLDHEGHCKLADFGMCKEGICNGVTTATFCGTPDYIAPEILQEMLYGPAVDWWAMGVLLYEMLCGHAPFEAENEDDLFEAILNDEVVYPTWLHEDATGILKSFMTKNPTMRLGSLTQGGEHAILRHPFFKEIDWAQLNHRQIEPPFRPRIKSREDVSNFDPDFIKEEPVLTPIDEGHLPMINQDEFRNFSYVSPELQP

[9] = molecular target: Protein kinase C eta type (Homo sapiens) (UniProt P24723); conditions: at 1 µM
[10] = molecular target: Protein kinase C gamma type (Homo sapiens) (UniProt P05129); conditions: at 0.1 µM
[11] = molecular target: Protein kinase C gamma type (Homo sapiens) (UniProt P05129); conditions: at 1 µM
[12] = molecular target: T2, Protein kinase C iota type (Homo sapiens) (UniProt P41743); conditions: at 0.1 µM
T2 sequence (whole entry): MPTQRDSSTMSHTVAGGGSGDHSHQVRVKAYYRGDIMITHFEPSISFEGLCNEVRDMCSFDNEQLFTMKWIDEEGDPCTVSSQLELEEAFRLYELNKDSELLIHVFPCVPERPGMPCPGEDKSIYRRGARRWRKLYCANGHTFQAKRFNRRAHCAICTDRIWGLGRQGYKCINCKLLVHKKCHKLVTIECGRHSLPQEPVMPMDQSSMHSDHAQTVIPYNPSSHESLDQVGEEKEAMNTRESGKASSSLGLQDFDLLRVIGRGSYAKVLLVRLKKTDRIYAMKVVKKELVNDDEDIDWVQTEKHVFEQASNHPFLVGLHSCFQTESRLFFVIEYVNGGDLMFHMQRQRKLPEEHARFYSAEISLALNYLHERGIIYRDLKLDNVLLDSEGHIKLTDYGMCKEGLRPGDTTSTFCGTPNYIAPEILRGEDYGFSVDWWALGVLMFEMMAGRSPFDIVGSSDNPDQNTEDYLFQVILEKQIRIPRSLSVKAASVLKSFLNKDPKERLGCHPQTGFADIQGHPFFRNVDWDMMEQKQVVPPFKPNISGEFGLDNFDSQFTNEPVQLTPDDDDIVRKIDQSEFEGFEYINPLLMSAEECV

[13] = molecular target: T2, Protein kinase C iota type (Homo sapiens); conditions: at 1 µM
[14] = molecular target: Protein kinase C theta type (Homo sapiens) (UniProt Q04759); conditions: at 0.1 µM
Sequence of Protein kinase C theta type (Homo sapiens) (Q04759 whole entry, looked up): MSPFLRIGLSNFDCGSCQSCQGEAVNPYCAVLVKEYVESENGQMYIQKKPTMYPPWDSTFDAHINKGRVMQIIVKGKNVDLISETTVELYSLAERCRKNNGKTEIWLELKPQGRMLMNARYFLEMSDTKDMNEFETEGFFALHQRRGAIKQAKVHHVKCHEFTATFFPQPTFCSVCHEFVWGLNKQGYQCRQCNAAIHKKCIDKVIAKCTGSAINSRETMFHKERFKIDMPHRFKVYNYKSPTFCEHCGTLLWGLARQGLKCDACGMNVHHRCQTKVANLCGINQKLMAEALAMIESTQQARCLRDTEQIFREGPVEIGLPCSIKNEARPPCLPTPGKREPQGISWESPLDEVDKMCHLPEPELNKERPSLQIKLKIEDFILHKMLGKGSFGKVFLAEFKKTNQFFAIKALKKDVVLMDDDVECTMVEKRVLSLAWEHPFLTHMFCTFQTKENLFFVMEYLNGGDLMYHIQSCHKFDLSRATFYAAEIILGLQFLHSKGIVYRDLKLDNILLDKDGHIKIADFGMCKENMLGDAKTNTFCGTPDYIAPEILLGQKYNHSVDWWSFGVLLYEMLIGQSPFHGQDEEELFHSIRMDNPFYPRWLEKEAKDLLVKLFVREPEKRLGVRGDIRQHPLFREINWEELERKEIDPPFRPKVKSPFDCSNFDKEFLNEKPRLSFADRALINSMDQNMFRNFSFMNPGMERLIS

[15] = molecular target: Protein kinase C theta type (Homo sapiens) (UniProt Q04759); conditions: at 1 µM
[16] = molecular target: Protein kinase C beta type (Homo sapiens) (UniProt P05771); conditions: at 0.1 µM; remark: listed apart in the source
[17] = molecular target: Protein kinase C beta type (Homo sapiens) (UniProt P05771); conditions: at 1 µM; remark: listed apart in the source
[18] = molecular target: T3, Serine/threonine-protein kinase D1 (Homo sapiens) (UniProt Q15139); conditions: at 0.1 µM
T3 sequence (whole entry): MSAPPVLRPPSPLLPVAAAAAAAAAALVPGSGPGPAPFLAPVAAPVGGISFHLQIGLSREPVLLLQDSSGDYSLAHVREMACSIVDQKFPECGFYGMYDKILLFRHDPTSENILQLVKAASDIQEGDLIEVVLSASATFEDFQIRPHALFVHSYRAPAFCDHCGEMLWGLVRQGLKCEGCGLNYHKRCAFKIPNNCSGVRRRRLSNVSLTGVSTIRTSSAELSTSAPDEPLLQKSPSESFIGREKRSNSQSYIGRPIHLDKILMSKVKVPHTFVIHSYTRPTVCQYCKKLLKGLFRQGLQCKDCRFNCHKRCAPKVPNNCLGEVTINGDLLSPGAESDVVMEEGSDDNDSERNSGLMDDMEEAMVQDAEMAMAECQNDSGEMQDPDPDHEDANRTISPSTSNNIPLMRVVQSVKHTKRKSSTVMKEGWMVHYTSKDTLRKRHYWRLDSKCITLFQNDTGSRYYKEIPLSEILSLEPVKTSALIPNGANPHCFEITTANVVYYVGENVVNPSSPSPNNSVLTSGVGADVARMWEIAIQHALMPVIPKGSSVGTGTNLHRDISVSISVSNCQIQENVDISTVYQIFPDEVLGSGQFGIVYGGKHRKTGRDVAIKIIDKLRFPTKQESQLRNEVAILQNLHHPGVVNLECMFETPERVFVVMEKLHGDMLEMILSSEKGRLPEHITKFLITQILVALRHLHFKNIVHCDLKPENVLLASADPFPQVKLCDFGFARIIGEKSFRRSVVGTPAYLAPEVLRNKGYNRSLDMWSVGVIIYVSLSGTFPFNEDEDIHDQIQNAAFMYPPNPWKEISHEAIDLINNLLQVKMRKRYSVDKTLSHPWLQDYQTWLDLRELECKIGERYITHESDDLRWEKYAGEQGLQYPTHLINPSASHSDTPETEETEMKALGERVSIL

[19] = molecular target: T3, Serine/threonine-protein kinase D1 (Homo sapiens); conditions: at 1 µM
[20] = molecular target: T4, Serine/threonine-protein kinase D2 (Homo sapiens) (UniProt Q9BZL6); conditions: at 0.1 µM;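 note: reported percent inhibition values are means, part of the GSK PKIS kinase panel screen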
T4 sequence (whole entry): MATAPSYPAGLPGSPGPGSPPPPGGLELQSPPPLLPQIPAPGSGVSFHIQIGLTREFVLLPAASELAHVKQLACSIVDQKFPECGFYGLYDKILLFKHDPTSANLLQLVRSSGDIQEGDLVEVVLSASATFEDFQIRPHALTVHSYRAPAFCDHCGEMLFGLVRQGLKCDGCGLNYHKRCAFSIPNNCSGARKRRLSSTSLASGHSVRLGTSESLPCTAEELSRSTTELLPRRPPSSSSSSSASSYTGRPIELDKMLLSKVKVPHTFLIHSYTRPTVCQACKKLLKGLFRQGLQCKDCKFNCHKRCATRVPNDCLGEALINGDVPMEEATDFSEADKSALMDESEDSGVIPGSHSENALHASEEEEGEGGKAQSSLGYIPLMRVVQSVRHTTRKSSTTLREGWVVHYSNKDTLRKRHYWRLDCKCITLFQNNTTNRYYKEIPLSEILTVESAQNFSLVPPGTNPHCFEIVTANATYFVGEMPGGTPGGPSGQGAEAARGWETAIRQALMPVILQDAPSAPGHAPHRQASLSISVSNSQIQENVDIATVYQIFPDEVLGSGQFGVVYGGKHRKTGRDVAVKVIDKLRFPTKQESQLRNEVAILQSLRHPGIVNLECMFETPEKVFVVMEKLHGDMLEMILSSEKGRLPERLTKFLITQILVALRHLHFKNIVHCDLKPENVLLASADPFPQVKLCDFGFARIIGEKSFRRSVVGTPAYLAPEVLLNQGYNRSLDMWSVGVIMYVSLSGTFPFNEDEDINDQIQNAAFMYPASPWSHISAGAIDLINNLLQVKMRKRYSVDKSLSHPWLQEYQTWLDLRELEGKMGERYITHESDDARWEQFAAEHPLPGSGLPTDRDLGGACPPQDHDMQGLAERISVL

Structure (SMILES)	inhibition [1]	inhibition [2]	inhibition [3]	inhibition [4]	inhibition [5]	inhibition [6]	inhibition [7]	inhibition [8]	inhibition [9]	inhibition [10]	inhibition [11]	inhibition [12]	inhibition [13]	inhibition [14]	inhibition [15]	inhibition [16]	inhibition [17]	inhibition [18]	inhibition [19]	inhibition [20]
CC1(C)CC(n2cnc(-c3ccc(F)cc3)c2-c2ccnc(N)n2)CC(C)(C)N1	0.82%	0.29%	4.01%	0.96%	2.63%	1.89%	3.35%	1.68%	-2.97%	-2.6%	1.2%	0.48%	0.2%	0.49%	1.27%	1.08%	4.59%	0.74%	3.49%	1.47%
CCOc1ccc2c(-c3ccnc(Nc4cc(OC)cc(C(F)(F)F)c4)n3)cnn2n1	1.07%	0.6%	3.91%	0.42%	5.31%	5.55%	2.13%	1.53%	-0.66%	1.75%	1.98%	1.79%	-0.03%	0.28%	-0.68%	1.09%	3.36%	0.73%	0.65%	0.66%
COC(=O)Nc1nc2cc(Oc3ccc(NC(=O)Nc4ccccc4)cc3)ccc2[nH]1	1.31%	2.49%	2.15%	-0.02%	0.51%	1.53%	2.12%	2.8%	6.1%	0.41%	4.89%	-0.48%	-0.69%	1.38%	2.87%	0.28%	0.72%	2.86%	3.15%	2.3%
COc1cc2c(cc1Nc1nc(Nc3cccc(F)c3C(N)=O)c3cc[nH]c3n1)N(C(=O)CN1CCN(C(C)C)CC1)CC2	-0.05%	3.63%	2.83%	3.39%	1.01%	0.6%	3.47%	0.59%	1.37%	1.36%	3.85%	-0.63%	-1.02%	2.08%	5.05%	1.31%	2.64%	4.89%	12.4%	4.84%
CN(C)CCNC(=O)Nc1ccc(N(C)c2ccnc(Nc3ccc(CS(C)(=O)=O)cc3)n2)cc1	2.36%	2.31%	5.69%	1.06%	1.51%	-0.61%	0.12%	5.94%	-2.33%	2.25%	3.46%	1.77%	4.15%	2.29%	2.96%	0.79%	0.59%	3.85%	7.28%	3.75%
Cc1cc(O)cc(C)c1/C=C/c1cncc(C(=O)OC(C)(C)C)c1	1.42%	1.82%	3.63%	0.14%	0.77%	0.46%	-1.03%	-1.29%	3.71%	3.91%	2.62%	2.97%	0.22%	1.48%	1.91%	1.37%	1.05%	2.14%	2.96%	1.79%
CNC(=O)c1sc(-n2cnc3cc(OC)c(OC)cc32)cc1OCc1ccccc1C(F)(F)F	1.81%	2.01%	2.29%	0.09%	0.93%	1.29%	-0.63%	3.69%	1.55%	5.06%	-2.1%	1.37%	0.74%	2.36%	0.67%	1.04%	1.38%	3.83%	4.48%	4%
CS(=O)(=O)CCNCc1ccc(-c2ccc3ncnc(Nc4ccc(OCc5ccccc5)cc4)c3c2)o1	1.7%	2.17%	2.45%	0.5%	1.49%	1.41%	0.21%	3.12%	3.6%	2.13%	3.26%	1.61%	1.87%	1.49%	2.01%	0.51%	0.86%	3.17%	4.08%	2.78%
Nc1ncnc2occ(-c3ccc(NC(=O)Nc4cc(C(F)(F)F)ccc4F)cc3)c12	2.41% and -0.72%	0.57% and -0.25%	1.31% and -1.17%	0.16% and -0.04%	0.52% and -0.37%	1.05% and -0.26%	1.13% and 0.29%	1.5% and 0.01%	1.23% and -2.29%	-0.11% and -2.32%	4.25% and -2.46%	1.22% and 0.26%	2.9% and 0.4%	0.8% and -1.06%	-0.69% and -1.44%	0.86% and -0.64%	1.67% and 0.08%	1.55% and -2.08%	2.08% and -1.19%	1.19% and -0.28%
Cc1c2ccc(N(C)c3ccnc(Nc4cccc(S(N)(=O)=O)c4)n3)cc2nn1C	1.36%	-2.27%	-0.54%	-2.47%	-0.96%	0.1%	-0.52%	4.05%	1.15%	1.65%	6.91%	1.66%	2.75%	1.34%	2.51%	1.36%	2.7%	-0.64%	2.68%	1.1%
N#Cc1ccc2c(-c3ccnc(NC4CC4)n3)c(-c3ccc(F)cc3)nn2c1	0.01%	1.59%	0.4%	0.15%	1.24%	-1.19%	-0.72%	2.95%	0.36%	1.4%	1.83%	0.18%	0.6%	1.35%	1.42%	1.33%	4.8%	5.97%	40%	5.96%
Nc1nccc(-c2c(-c3ccc(F)cc3)ncn2C2CCNCC2)n1	-3.23% and 1.39%	-0.37% and 3.2%	20.2% and 30.2%	1.33% and 2.68%	21.7% and 29%	1.41% and 3.25%	17.9% and 21.4%	-2.01% and 0.32%	0.29% and 1.78%	-1.71% and 0.92%	8.84% and 8.7%	-1.01% and 0.25%	0.48% and 1.35%	-1.64% and -0.14%	-0.41% and 0.45%	3.39% and 5.75%	28.4% and 33.6%	-0.71% and 3.19%	26.6% and 34.1%	-0.79% and 3.35%
